# Results: ChEMBL document CHEMBL1961873, “Compounds: GSK PKIS; Assays: Nanosyn kinase panel” (2012)
# Target: T1, Aurora kinase A (Homo sapiens) (UniProt O14965);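 note: values are mean percent inhibition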
# T1 sequence (whole entry): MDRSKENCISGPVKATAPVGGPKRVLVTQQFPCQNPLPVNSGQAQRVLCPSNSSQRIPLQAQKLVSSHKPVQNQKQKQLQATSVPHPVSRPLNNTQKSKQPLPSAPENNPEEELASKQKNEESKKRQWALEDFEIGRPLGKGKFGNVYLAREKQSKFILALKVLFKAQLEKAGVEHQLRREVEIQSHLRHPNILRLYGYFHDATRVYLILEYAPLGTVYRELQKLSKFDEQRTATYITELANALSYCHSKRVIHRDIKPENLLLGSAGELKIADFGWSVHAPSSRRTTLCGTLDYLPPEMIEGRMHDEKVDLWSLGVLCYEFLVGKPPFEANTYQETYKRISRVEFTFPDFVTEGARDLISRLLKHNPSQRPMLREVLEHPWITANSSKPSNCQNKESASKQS
# Settings: at 1 µM
row,SMILES,inhibition [%]
1,O=C1Nc2ccc(I)cc2C1=Cc1cc(Br)c(O)c(Br)c1,9.69
2,CCS(=O)(=O)c1ccc(OC)c(Nc2ncc(-c3cccc(-c4ccccc4F)c3)o2)c1,15
3,COc1ccc(-c2ccc3c(NC(=O)C4CC4)n[nH]c3n2)cc1,9.18
4,CCc1ccc(Oc2nccc(-c3c(-c4ccc(F)cc4)ncn3C3CCNCC3)n2)cc1,2.66
5,NCc1ccc(-n2c(-c3nonc3N)nc3cnccc32)cc1,8.79
6,CN1CCN(CCCNc2nc3ccc(Oc4ccc(NC(=O)Nc5cc(C(F)(F)F)ccc5F)cc4)cc3[nH]2)CC1,-0.34
7,NS(=O)(=O)c1ccc(Nc2cc(-c3ccc(O)c(F)c3)n[nH]2)cc1,37.3
8,NS(=O)(=O)c1ccc(N/N=C2\C(=O)Nc3ccc(-c4cnco4)cc32)cc1,33.1
9,CCc1cccc(CC)c1/C=C/c1cncc(C(=O)NC)c1,6.42
10,FC(F)(F)c1cccc(Nc2nccc(-c3cnn4nc(-c5ccccc5)ccc34)n2)c1,3.33
11,COc1ccc2cc(-c3c(-c4ccncc4)nc(-c4ccc([S+](C)[O-])cc4C)n3C)ccc2c1 (stereo not drawn),4.24
12,CCS(=O)(=O)c1ccc(OC)c(Nc2ncc(-c3ccccc3Cl)o2)c1,10.9
13,C[C@@H](Oc1cc(-n2cnc3ccc(OCC4CCN(C)CC4)cc32)sc1C(N)=O)c1ccccc1Cl,6.43
14,C[C@@H](Oc1cc(-n2cnc3ccc(OC4CCN(C)CC4)cc32)sc1C(N)=O)c1ccccc1Cl,-0.02
15,CCN(CC)Cc1ccc(Nc2nccc(-c3cnn4ncccc34)n2)cc1,34.3
16,Fc1ccc(-c2ncn(CCCN3CCOCC3)c2-c2ccncc2)cc1,3.87
17,Fc1ccc(-c2nc3n(c2-c2ccncc2)CCS3)cc1,1.43

row,SMILES,inhibition [%]
1,Fc1ccc(-c2ncn(C3CCNCC3)c2-c2ccnc(Oc3ccc4c(c3)OCO4)n2)cc1,2.71
2,Fc1ccc(-c2c(-c3ccncc3)nc3n2CCS3)cc1,2.75
3,O=C(Nc1n[nH]c2nc(-c3ccc(O)cc3)c(Br)cc12)C1CC1,37.7
4,CN(C)CCOc1ccc(-c2cc(-c3ccc4c(c3)CCC4=NO)c(-c3ccncc3)o2)cc1,0.04
5,COc1ccc(C2=C(N3CCc4ccccc43)C(=O)NC2=O)cc1,12.5
6,CN(c1ccc(NC(=O)Nc2c(Cl)cccc2Cl)cc1)c1ccnc(Nc2cccc(CS(C)(=O)=O)c2)n1,97.6
7,Cc1ccc(C(=O)NC2CCC2)cc1-c1ccc(C(=O)NCC2CC2)cc1,7.83
8,COc1cccc(-n2cnc3c(N/N=C/c4ccncc4)ncnc32)c1,13
9,Cc1ccc(C(=O)NC(C)C)cc1-c1ccc(C(=O)NCC2CC2)cc1,-2.53
10,NC(=O)Cc1ccccc1Oc1nccc(-c2c(-c3ccc(F)cc3)ncn2C2CCNCC2)n1,0.49
11,O=C1Nc2ccccc2/C1=C/Nc1ccc(-n2cncn2)cc1,36.3
12,c1ccc(Oc2ccc(Nc3ncc(-c4ccccc4)o3)cc2)cc1,10.2
13,COc1cc2ncn(-c3cc(OCc4ccccc4C(F)(F)F)c(C(C)=O)s3)c2cc1OC,4.46
14,COc1ccc2ncn(-c3cc(O[C@H](C)c4ccccc4Cl)c(C(N)=O)s3)c2c1,0.29
15,CCc1nccc2c1nc(-c1nonc1N)n2CC,11.2
16,CN(C)c1ccc2c(c1)/C(=C/Nc1ccc(S(N)(=O)=O)cc1)C(=O)N2,50.7
17,COc1cc2ncn(-c3cc(OCc4cccs4)c(C(N)=O)s3)c2cc1OC,13.4

# Target: Aurora kinase B (Homo sapiens) (UniProt Q96GD4);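 note: reported values are averaged percent inhibition of Aurora B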
# Sequence (Q96GD4 whole entry): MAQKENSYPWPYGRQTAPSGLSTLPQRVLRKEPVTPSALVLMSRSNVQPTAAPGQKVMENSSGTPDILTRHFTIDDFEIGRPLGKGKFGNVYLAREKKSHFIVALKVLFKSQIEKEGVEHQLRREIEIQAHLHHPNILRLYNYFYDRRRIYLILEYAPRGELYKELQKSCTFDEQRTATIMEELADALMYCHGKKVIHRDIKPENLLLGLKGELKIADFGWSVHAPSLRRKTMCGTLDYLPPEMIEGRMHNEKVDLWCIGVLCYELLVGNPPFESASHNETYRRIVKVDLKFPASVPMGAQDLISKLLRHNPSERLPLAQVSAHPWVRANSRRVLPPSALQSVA
# Settings: at 0.1 µM
row,SMILES,inhibition [%]
1,O=C1Nc2ccc(I)cc2C1=Cc1cc(Br)c(O)c(Br)c1,1.83
2,CCS(=O)(=O)c1ccc(OC)c(Nc2ncc(-c3cccc(-c4ccccc4F)c3)o2)c1,3.23
3,COc1ccc(-c2ccc3c(NC(=O)C4CC4)n[nH]c3n2)cc1,3.59
4,CCc1ccc(Oc2nccc(-c3c(-c4ccc(F)cc4)ncn3C3CCNCC3)n2)cc1,3.48
5,NCc1ccc(-n2c(-c3nonc3N)nc3cnccc32)cc1,3.64
6,CN1CCN(CCCNc2nc3ccc(Oc4ccc(NC(=O)Nc5cc(C(F)(F)F)ccc5F)cc4)cc3[nH]2)CC1,-0.75
7,NS(=O)(=O)c1ccc(Nc2cc(-c3ccc(O)c(F)c3)n[nH]2)cc1,0.09
8,NS(=O)(=O)c1ccc(N/N=C2\C(=O)Nc3ccc(-c4cnco4)cc32)cc1,-2.59
9,CCc1cccc(CC)c1/C=C/c1cncc(C(=O)NC)c1,-0.55
10,FC(F)(F)c1cccc(Nc2nccc(-c3cnn4nc(-c5ccccc5)ccc34)n2)c1,2.71
11,COc1ccc2cc(-c3c(-c4ccncc4)nc(-c4ccc([S+](C)[O-])cc4C)n3C)ccc2c1 (stereo not drawn),2.96
12,CCS(=O)(=O)c1ccc(OC)c(Nc2ncc(-c3ccccc3Cl)o2)c1,-1.57
13,C[C@@H](Oc1cc(-n2cnc3ccc(OCC4CCN(C)CC4)cc32)sc1C(N)=O)c1ccccc1Cl,4.49
14,C[C@@H](Oc1cc(-n2cnc3ccc(OC4CCN(C)CC4)cc32)sc1C(N)=O)c1ccccc1Cl,-0.58
15,CCN(CC)Cc1ccc(Nc2nccc(-c3cnn4ncccc34)n2)cc1,27.5
16,Fc1ccc(-c2ncn(CCCN3CCOCC3)c2-c2ccncc2)cc1,0.52
17,Fc1ccc(-c2nc3n(c2-c2ccncc2)CCS3)cc1,-0.42

row,SMILES,inhibition [%]
1,Fc1ccc(-c2ncn(C3CCNCC3)c2-c2ccnc(Oc3ccc4c(c3)OCO4)n2)cc1,5.39
2,Fc1ccc(-c2c(-c3ccncc3)nc3n2CCS3)cc1,-0.21
3,O=C(Nc1n[nH]c2nc(-c3ccc(O)cc3)c(Br)cc12)C1CC1,4.29
4,CN(C)CCOc1ccc(-c2cc(-c3ccc4c(c3)CCC4=NO)c(-c3ccncc3)o2)cc1,-1.06
5,COc1ccc(C2=C(N3CCc4ccccc43)C(=O)NC2=O)cc1,0.57
6,CN(c1ccc(NC(=O)Nc2c(Cl)cccc2Cl)cc1)c1ccnc(Nc2cccc(CS(C)(=O)=O)c2)n1,76.4
7,Cc1ccc(C(=O)NC2CCC2)cc1-c1ccc(C(=O)NCC2CC2)cc1,0.48
8,COc1cccc(-n2cnc3c(N/N=C/c4ccncc4)ncnc32)c1,0.64
9,Cc1ccc(C(=O)NC(C)C)cc1-c1ccc(C(=O)NCC2CC2)cc1,-0.47
10,NC(=O)Cc1ccccc1Oc1nccc(-c2c(-c3ccc(F)cc3)ncn2C2CCNCC2)n1,2.8
11,O=C1Nc2ccccc2/C1=C/Nc1ccc(-n2cncn2)cc1,6.72
12,c1ccc(Oc2ccc(Nc3ncc(-c4ccccc4)o3)cc2)cc1,2.17
13,COc1cc2ncn(-c3cc(OCc4ccccc4C(F)(F)F)c(C(C)=O)s3)c2cc1OC,7.82
14,COc1ccc2ncn(-c3cc(O[C@H](C)c4ccccc4Cl)c(C(N)=O)s3)c2c1,-0.75
15,CCc1nccc2c1nc(-c1nonc1N)n2CC,1.28
16,CN(C)c1ccc2c(c1)/C(=C/Nc1ccc(S(N)(=O)=O)cc1)C(=O)N2,4.95
17,COc1cc2ncn(-c3cc(OCc4cccs4)c(C(N)=O)s3)c2cc1OC,2.98
